Sampled rows, rich in hits. Any-hit rate of the full collection: about 3.1%.
S1P3 antag = S1P3 receptor antagonists, primary screen, cell-based. inhibition, % at 4.98 µM. 0.27% of 170,000 active. Sphingosine 1-phosphate receptor 3 (Homo sapiens), Q99500. AID 485, 2006. CHO S1P3 NFAT-BLA reporter, FRET fluorescence, antagonist mode;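 active = inhibition above the plate cutoff, the mean inhibition of test wells on that plate plus 3 SD, cut at about 28% in these data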;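 also: cells challenged with S1P at its EC80 of 0.8 µM; blue over green emission ratio from cleaved BLA substrate after 4 h stimulation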
Target sequence (Q99500 whole entry, looked up): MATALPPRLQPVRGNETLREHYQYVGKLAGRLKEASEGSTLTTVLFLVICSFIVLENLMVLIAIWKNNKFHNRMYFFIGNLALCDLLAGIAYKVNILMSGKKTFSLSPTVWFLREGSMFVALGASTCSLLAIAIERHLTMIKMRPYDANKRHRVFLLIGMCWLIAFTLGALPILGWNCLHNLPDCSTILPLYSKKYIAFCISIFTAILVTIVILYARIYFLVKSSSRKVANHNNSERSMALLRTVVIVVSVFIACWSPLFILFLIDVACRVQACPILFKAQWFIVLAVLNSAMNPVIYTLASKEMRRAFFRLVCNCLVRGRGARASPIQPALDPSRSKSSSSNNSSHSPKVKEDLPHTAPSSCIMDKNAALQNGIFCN
PGE2 EP2 inh = human EP2 receptor antagonists, primary screen, TR-FRET cAMP, C6 glioma cells. Prostaglandin E2 receptor EP2 subtype (Homo sapiens), P43116. C6 glioma cells expressing human EP2; cells stimulated with saturating PGE2. inhibition, % at 25 µM. 0.52% of 260,000 active. AID 1422, 2008;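 active = percent inhibition above 40 after rounding to a whole number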;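 also: rat C6 glioma host cells with rolipram phosphodiesterase inhibitor present; the protocol text gives 20 µM as final concentration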
Target sequence (P43116 whole entry, looked up): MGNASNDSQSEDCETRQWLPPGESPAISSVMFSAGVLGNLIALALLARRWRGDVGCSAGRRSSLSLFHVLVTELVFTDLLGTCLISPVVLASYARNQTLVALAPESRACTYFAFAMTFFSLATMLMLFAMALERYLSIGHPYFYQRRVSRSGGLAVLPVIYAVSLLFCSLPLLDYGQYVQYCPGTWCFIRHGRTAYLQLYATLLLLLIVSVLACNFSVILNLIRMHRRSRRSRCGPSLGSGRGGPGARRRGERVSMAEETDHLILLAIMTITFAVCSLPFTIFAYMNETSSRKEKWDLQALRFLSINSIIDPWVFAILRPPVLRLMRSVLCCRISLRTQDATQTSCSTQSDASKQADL
EP2 mod = EP2 receptor modulators, cAMP readout, primary screen, cell-based, HTRF cAMP, PGE2 stimulation. EP2-expressing cells, cAMP HTRF FRET, PGE2 co-stimulation. Prostaglandin E2 receptor EP2 subtype (Homo sapiens), P43116. induction, % at 25 µM. 0.83% of 260,000 active;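 active = compounds whose cAMP rise, as percent of the full-agonist control response, exceeds 60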;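 also: rat C6 glioma line stably carrying human EP2 under a CMV promoter; the protocol text gives 20 µM as final concentration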
Cl transport mod = KCC2 cotransporter modulators, thallium flux, primary screen, cell-based, HEK293 KCC2, FluoZin-2 fluorescence, MLSMR | Solute carrier family 12 member 5 (Homo sapiens), Q9H2X9 | KCC2 cells, thallium flux FluoZin-2 fluorescence | B-score of Tl+ flux slope (higher = more flux/activation; lower = inhibition) at 10 µM | 2.2% of 190,000 active | AID 1456, 2008;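 active = thallium flux slope and its plate-corrected score both differing from the plate sample mean at a set confidence after two filtering rounds, in either direction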;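 also: slope of fluorescence scaled to starting intensity during 10 to 20 s after thallium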
Of the large screens only hits and unclear results are named; the others gave an inactive call.

c1ccc(-c2nc(N3CCCCCC3)c3ccccc3n2)nc1	EP2 mod 61
CCCn1c(SC(C(=O)Nc2cc(C)ccc2OC)c2ccccc2)nc2ccccc2c1=O (configuration not stated)	Cl transport mod 14
COc1ccc(CCN2C(=S)N(C)C(=O)C2CC(=O)Nc2ccc(OC)cc2)cc1 (configuration not stated)	none
S=c1nc(-c2ccccc2)n(Cc2ccco2)c2c1CCCC2	Cl transport mod 15
COc1cccc(N2CCN(S(=O)(=O)c3cccc4nsnc34)CC2)c1	none
CCCc1c(C)c2cc(Cl)c(O)cc2oc1=O	none (no result: S1P3 antag, Cl transport mod)
CC(=O)c1sc(NS(=O)(=O)c2ccc(C)cc2)nc1C	none
CCn1c(=S)[nH]c2nc3c(cc2c1=O)CCCC3	Cl transport mod 42 (no result: S1P3 antag)
NNc1nc2c(Cl)c(Cl)ccc2s1	none
CCS(=O)(=O)N1Cc2ccccc2CC1C(=O)NC(C)C12CC3CC(CC(C3)C1)C2 (configuration not stated)	EP2 mod 63 (no result: S1P3 antag, Cl transport mod)
Cc1nn(-c2ccccc2)c(N)c1Sc1ccccc1[N+](=O)[O-]	none
O=C(NC(=S)N1CCN(c2ccc([N+](=O)[O-])cc2)CC1)c1ccccc1F	none
Cc1ccc(N2CC(C(=O)NC3CCCC3)CC2=O)cc1 (configuration not stated)	PGE2 EP2 inh 50 (no result: S1P3 antag, Cl transport mod)
CC(C)NC(=S)N/N=C1\CCCCc2ccccc21	none
CCCc1cc(-c2n[nH]c(=S)n2CC(C)C)cs1	Cl transport mod 16
Cc1nc(C2CCC3C4CCC5=CC(=O)CC[C@]5(C)C4CC[C@]23C)cs1 (some centres not stated)	none (no result: Cl transport mod)
O=C(Cn1nc(Cc2ccncc2)c2ccccc2c1=O)N1CCc2ccccc2C1	Cl transport mod -3.7 (no result: PGE2 EP2 inh)
NC(=O)CC(NC(=O)c1ccc(Br)cc1)c1ccc(NCc2ccc(F)cc2)c([N+](=O)[O-])c1 (configuration not stated)	PGE2 EP2 inh 51 (no result: S1P3 antag)
CCCC1C(=O)N(c2ccccc2)C1c1ccccc1 (configuration not stated)	EP2 mod 64.0 (no result: S1P3 antag)
COc1ccc(C(C)=O)cc1CSc1nc2ccccc2c(=O)n1-c1ccccc1	EP2 mod 64
CCC(C)NC(=O)CSc1nc(-c2ccc(OC)cc2)cc(C(F)(F)F)n1 (configuration not stated)	none (no result: S1P3 antag, Cl transport mod)
COc1ccc(S(=O)(=O)N2c3ccccc3OCC2C(C)(C)C)cc1 (configuration not stated)	EP2 mod 62
C[C@@H]1OC(O[C@H]2[C@H](OC(=O)[C@]34CCC(C)(C)CC3C3=CCC5[C@@]6(C)CC[C@H](OC7O[C@@H](C)[C@H](O[C@@H]8OC[C@@H](O)[C@H](O)[C@H]8O)[C@@H](O)[C@H]7O)C(C)(C)C6CC[C@@]5(C)[C@]3(C)CC4O)OC[C@H](O)[C@H]2O)[C@H](O)[C@H](O)[C@H]1O[C@@H]1O[C@H](CO)[C@@H](O)[C@H](O)[C@H]1O (some centres not stated)	PGE2 EP2 inh 108 (no result: S1P3 antag, Cl transport mod)
Cc1nc2ccccc2nc1-c1ccc(N=[N+]([O-])c2ccc(-c3nc4ccccc4nc3C)cc2)cc1	PGE2 EP2 inh 54 (no result: S1P3 antag, Cl transport mod)
CCOC(=O)N1CCN(S(=O)(=O)c2ccc(CC)cc2)CC1	none (no result: S1P3 antag, Cl transport mod)
CC(=O)c1c(C)[nH]c(C(=O)Nc2nc(-c3ccc(Cl)cc3)cs2)c1C	PGE2 EP2 inh 40.6
Cc1ccccc1CNC1CCCCC1	none
Cc1cc2cc(CN(Cc3ccco3)C(=S)NCCCN(C)C)c(=O)[nH]c2cc1C	none (no result: S1P3 antag, Cl transport mod)
CCOc1ccccc1OCCCOc1ccc(C)cc1Br	none (no result: S1P3 antag, PGE2 EP2 inh)
CCn1c(=O)n(CC(=O)NCc2ccccc2)c2cccnc21	none (no result: S1P3 antag, PGE2 EP2 inh, Cl transport mod)
Cc1ccc(CSc2ncnc3c2cnn3-c2ccccc2)cc1	none
CC(=O)Nc1cc(OC(C)=O)c2nonc2c1OC(C)=O	S1P3 antag 54.4 (no result: EP2 mod, Cl transport mod)
Cc1ccc(F)c(NC(=O)/C(C#N)=C(\O)c2ccc(C(C)(C)C)cc2)c1	Cl transport mod -5.63
CCOCCCNC(=O)CN1C(=O)[C@@H]2CCCN2C(=O)c2ccccc21	none (no result: S1P3 antag, Cl transport mod)
Oc1[nH]c2ccccc2c1N=Nc1nc2ccccc2s1	Cl transport mod 6.05 (no result: S1P3 antag, PGE2 EP2 inh)
C=CCN1CCN(C(c2ccc(Cl)cc2)c2nnnn2CCc2ccc(OC)c(OC)c2)CC1 (configuration not stated)	S1P3 antag 104 (no result: Cl transport mod)
CCCCn1c(N)c(C(=S)NC(=O)CC(C)C)c(=O)n(C)c1=O	Cl transport mod 24
O=C(Nc1cccc([N+](=O)[O-])c1)c1ccc2nc(N3C(=O)CCC3=O)sc2c1	PGE2 EP2 inh 85 (no result: S1P3 antag)
CNC(=S)NNC(=O)c1cccs1	none
Cc1cc(=O)[nH]c(NC2CCN(CC(=O)Nc3c(C)cccc3C)CC2)n1	none (no result: S1P3 antag, PGE2 EP2 inh, Cl transport mod)
Cc1nc(-c2ccccc2)[nH]c(=O)c1Oc1ccc(Cl)cc1Cl	none
Nc1ncccc1OCc1cccc(C(F)(F)F)c1	none
O=C1NC2(CCN(C(=O)C3(c4ccccc4)CC3)CC2)Oc2ccccc21	none (no result: S1P3 antag, Cl transport mod)
Cc1c(NC(=S)NC(=O)c2ccco2)cccc1-c1nc2ncccc2o1	Cl transport mod 13
Cc1ccc2[nH]c(CCN(C)C)c(CSCc3c(CCN(C)C)[nH]c4ccc(C)cc34)c2c1	PGE2 EP2 inh 127 (no result: S1P3 antag, Cl transport mod)
Cc1cc(C)c2cc(CN(Cc3ccco3)C(=O)Nc3cccc(Cl)c3)c(=O)[nH]c2c1	none (no result: S1P3 antag, Cl transport mod)
Cc1cnc(NC(=O)c2nn(C)cc2[N+](=O)[O-])s1	PGE2 EP2 inh 46
CSc1ccc2c(c1)N(CCC1CCCCN1C)c1ccccc1S2 (configuration not stated)	none
COc1ccc(N2CSC3=C(C#N)C(c4cccc(OC)c4OC)CC(=O)N3C2)cc1 (configuration not stated)	S1P3 antag 99 (no result: Cl transport mod)
Cc1cc2cc(CN(Cc3ccc4c(c3)OCO4)Cc3nnnn3C3CCCC3)c(=O)[nH]c2cc1C	EP2 mod 63.9
O=C(Nc1ccc(Cl)cc1)N1CCN(c2ccccc2)CC1	none (no result: S1P3 antag)
CCNC(=O)C(C)Oc1ccc(Cl)cc1Cl (configuration not stated)	none
CC1CCCCN1CC(=O)Nc1ccccc1Sc1ccccc1 (configuration not stated)	EP2 mod 62
COc1ccc(Cl)cc1C(=O)N1CCN(C(=O)c2ccco2)CC1	none (no result: S1P3 antag, Cl transport mod)
N#Cc1c(N)sc2c1CCOC2	none (no result: S1P3 antag, Cl transport mod)
COc1cccc(Nc2nc(NCC3CCCO3)c3ccccc3n2)c1 (configuration not stated)	PGE2 EP2 inh 53 (no result: S1P3 antag)
Cn1c(=O)n(Cc2ccccc2Cl)c2ccccc21	EP2 mod 61
CCOc1ccccc1NC(=O)c1nc(-c2ccccc2)oc1C	EP2 mod 63
Cc1ccc(C)c(CN2C(=O)C3(OCCCO3)c3ccccc32)c1	EP2 mod 62
CCc1cc(C(=O)NNC(=S)Nc2cccc(C)c2)cs1	Cl transport mod 9.3 (no result: S1P3 antag)
CCOC(=O)c1c(-c2ccc(C)c(C)c2)csc1NC(=O)COC	EP2 mod 93 (no result: S1P3 antag, Cl transport mod)
COc1ccc(NC(=S)Nc2cnc3ccccc3c2)c(OC)c1	PGE2 EP2 inh 44
COc1ccc(C)cc1NC(=O)C(Sc1nnnn1C)c1ccccc1 (configuration not stated)	none
CCn1c(COc2ccccc2C)nnc1SCC(=O)Nc1cc(OC)ccc1OC	none (no result: S1P3 antag, Cl transport mod)
O=C(NC(=S)NNC(=O)c1cccs1)c1ccc(Br)o1	Cl transport mod 15.2 (no result: S1P3 antag)
COc1ccc2cc1Oc1ccc(cc1)C[C@H]1c3cc(c(OC)cc3CCN1C)Oc1c(OC)c(OC)cc3c1[C@@H](C2)N(C)CC3	PGE2 EP2 inh 59 (no result: S1P3 antag, Cl transport mod)
O=c1c(C(c2ccccc2)c2c(O)sc3ccccc3c2=O)c(O)sc2ccccc12	Cl transport mod 21 (no result: S1P3 antag, PGE2 EP2 inh)

Screens deposited in PubChem by several laboratories.
